Assay outcomes as filed in PubChem.
TDP1 cell noCPT: qHTS for Inhibitors of human tyrosyl-DNA phosphodiesterase 1 (TDP1): qHTS in cells in absence of CPT | DT40 Tdp1-/- hTDP1 cells, no CPT, ATP luminescence, 48 h | Potency, µM (highest dose often 46.2 µM), without a hit: at the highest dose activity change, negative = growth inhibition, actives largely listed as inhibitors | hit rate 15% among 420,000 | AID 686978, 2013; further: potency means the concentration at half of the fitted maximal effect; nearly all actives have a fitted effect of over 55% in size
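Growth of hTDP1-complemented DT40 Tdp1-knockout cells is measured by ATP luminescence after at least 48 hr compound exposure at 37 °C, with DMSO substituting for the 20 nM CPT used in the parallel screen.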
IL-1B inflam inh: inflammasome signaling inhibition, IL-1 beta readout | activity change, % at 57.5 µM | hit rate 4.7% among 360,000 | AID 743279 | THP-1 LPS/ATP IL-1B secretion, AlphaLISA, 16 h; stronger effect = lower value; in the data active means activity change below about -50%; inconclusive means mostly about -30% to -49%
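Secreted IL-1B measured by AlphaLISA bead assay after 16 h compound exposure of THP-1 cells; compounds (final up to 57.5 uM) added 1 h before LPS (250 ng/mL) and ATP (1.25 mM) stimulation; lower signal means less secretion.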
TDP1 cell CPT: DT40-hTDP1 cell growth loss with CPT. chicken DT40 Tdp1-/-;hTDP1 cells + 20 nM CPT, ATP luminescence, 48 h. Potency, µM (series often up to 46.2 µM), without a hit: top-dose activity change, negative = growth inhibition, actives largely listed as inhibitors. hit rate 12% among 420,000; further: potency means the concentration at half of the fitted maximal effect; nearly all actives have a fitted effect of over 55% in size
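Cell growth measured by CellTiter-Glo luminescence after a minimum 48 h, 37 C compound exposure with 20 nM CPT in Tdp1-knockout DT40 cells stably expressing hTDP1, seeded 400/well; qHTS titration format.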
ELG1 DNA repair: ELG1-dependent DNA repair inhibition; HEK293T ELG1-luciferase reporter, luminescence, 16 h; DNA damage induced by 5-fluorouridine; Potency, µM (series often up to 46.1 µM), for inactives: at the top dose activity change, negative = inhibition, usual class: inhibitors; hit rate 2.3% among 330,000; AID 504467; further: potency means the concentration at half of the fitted maximal effect; nearly all actives have a fitted effect of over 55% in size
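Step one: seed 2,000 cells per well. Step two: pin-transfer compound or DMSO alongside 5-fluorouridine. Step three: incubate 16 hr, 37 °C, 5% CO2. Step four: add ONE-Glo, wait 30 min, read luminescence.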
HT1080 IDH1KD tx: kills HT-1080 cells with IDH1 knockdown; HT-1080 IDH1 knockdown viability, ATP luminescence, 48 h; Potency, µM (highest dose often 46.1 µM), for inactives: top-dose activity, negative = toxicity, hits mostly cytotoxic; hit rate 2% among 360,000;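 further: potency means the concentration at half of the fitted maximal effect; 0% = DMSO wells and -100% = cell-free medium wells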
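Assay cells: HT-1080 with IDH1 knockdown, 750 per well, RPMI/5% FBS. Exposure: 48 h at 37 °C following 2 h pre-incubation. Read: CellTiter-Glo luminescence; fitted concentration-response, curve class assigned.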
HT1080NT lethal: kills 2HG-producing HT-1080-NT fibrosarcoma cells; hit rate 1.6% among 360,000; HT-1080-NT fibrosarcoma viability, CellTiter-Glo ATP luminescence, 48 h; Potency, µM (series often up to 46.1 µM), without a hit: at the top dose activity, negative = less viability, usual class: cytotoxic;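 further: NT is the 2HG producing partner of a matched IDH1 knockdown line; potency means the concentration at half of the fitted maximal effect; 0% = DMSO-treated cells and -100% = media-only wells without cells; nearly all actives have a fitted effect of over 55% in size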
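Read-out is CellTiter-Glo luminescence after 10 minutes at room temperature, following 48 hours' compound treatment of HT-1080-NT cells (750 cells/well, RPMI, 5% FBS, 37 degrees C).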
An asterisk follows results filed as active; ? = inconclusive; · = no result shown; ! = a repeat was not active; [ ] = another dose, or the depositor's remark. A selection: hits, their analogues and other compounds. The true share with any hit is near 19%. Unless noted, the call rests on the fitted dose curve; in most records, active means well fitted curve in the direction sought with a large enough effect; inconclusive means small, poorly fitted or top-dose-only effect, or another doubt; inactive means no such curve, though single readings can be large; an effect the other way counts as inactive or inconclusive. Unless noted, on the % scale 0 is the no-effect control and ±100 the full control effect.

SMILES	TDP1 cell noCPT	IL-1B inflam inh	TDP1 cell CPT	ELG1 DNA repair	HT1080 IDH1KD tx	HT1080NT lethal
Cc1cc(C)nc(N/N=C/c2ccc(N3CCOCC3)cc2)n1	-16%	-18	?	-1%	2%	9%
Cc1ccc(C(=O)Oc2ccccc2N2C(=O)C3CCC(C)CC3C2=O)cc1 (configuration not stated)	0%	0	5%	1%	8%	11%
CCNc1ncc2nc(-c3cccc(C#N)c3)c(=O)n(C)c2n1	-4%	·	4%	·	·	·
Cc1ccc(-c2cn(-c3ccc(OC(F)F)cc3)c3[n+]2CCCCC3)cc1	1µM*	-81*	0.65µM*	9.2µM*	-26%	?
NC(=O)c1ccc(SCC(=O)OCC(=O)N2CCN(C(=O)c3ccco3)CC2)c([N+](=O)[O-])c1	15%	13	5%	10%	10%	10%
C[C@@H]1COC(=O)[C@H](Cc2ccc(F)cc2)CC/C=C\C[C@@H](CC(=O)NCCO)C(=O)N1	-6%	19	1%	-2%	16%	20%
COc1ccc(-n2nc(C(=O)Nc3cc(C)ccn3)c3c4ccccc4n(C)c3c2=O)cc1	-4%	·	-11%	·	·	·
COc1c(C(CC(C)C)OC(C)=O)ccc2c1C(=O)OCc1cc(C)cc(O)c1O2 (configuration not stated)	12µM*	-24	9.2µM*	?	?	-27%
CC(=O)C(Cc1ccccc1)NC(=O)CN(C)Cc1ccccc1Cl (configuration not stated)	?	-28	-17%	17%	-4%	-13%
COc1cccc(CCN2CCC(CNS(=O)(=O)c3cc(-c4cc(C)no4)ccc3C)CC2)c1	?	-62*	?	-9%	?	?
CCc1ccc(NC(=O)CNC(=O)Cn2c(C)cc3ccccc3c2=O)cc1	-2%	·	-1%	·	·	·
CC(C)NC(=O)/C(C#N)=C/c1ccc2c(c1)OCCO2	?	-22	-1%	?	2%	11%
Nc1ncnc2c1nc(Cl)n2[C@@H]1O[C@H](CO)[C@@H](O)[C@@H]1O	5µM*	·	1µM*	·	·	·
CN1CCN(c2ccccc2NC(=O)c2sc3ccccc3c2Cl)CC1	21µM*	?	?	?	?	?
Cc1cc(C)cc(NS(=O)(=O)c2c(C)[nH]c(=O)[nH]c2=O)c1	2%	22	7%	-1%	9%	6%
CCC(=O)N(Cc1cc2cc(OC)ccc2[nH]c1=O)c1cc(C)ccc1C	-29%	0	?	?	-23%	1%
CCOC(=O)c1c(CN2CCOCC2)n(-c2ccccc2)c2cc(Br)c(OC)cc12	21µM*	44	16µM*	?	?	-17%
COc1ccc(C(=O)NCC(c2cccnc2)N2CCN(c3ccccc3OC)CC2)cc1OC (configuration not stated)	?	11	21µM*	-19%	-7%	-7%
NS(=O)(=O)c1ccc(SCc2ccccc2)nc1	?	?	-4%	·	-3%	0%
CC(C)NC(=O)c1cc(C2CCCCN2C(=O)c2cc(C(C)(C)C)nn2C)on1 (configuration not stated)	13µM*	22	?	·	-2%	9%
COc1cccc(/C=N/Nc2ncnc(Cl)c2N)c1O	0.52µM*	14	0.82µM*	19%	4.1µM*	8.2µM*
Cn1cc(CN2CCC(C(=O)NC(c3ccc(-c4ccccc4)cc3)c3cnccn3)CC2)c2ccccc21 (configuration not stated)	16µM*	0	13µM*	·	?	5.2µM*
O=C(CN(CC1CCCO1)C(=O)CNS(=O)(=O)c1ccc(F)cc1)NCCc1ccccc1 (configuration not stated)	-5%	-7	2%	12%	10%	10%
CC(=O)N1CCC[C@@]2(CCN(Cc3cc(C(F)(F)F)cc(C(F)(F)F)c3)C2)C1	-28%	·	-14%	·	·	·
Cc1c(-c2ccccc2)c(-c2ccc(OCCN(C)C)cc2)n2ccccc12	?	-59*	?	·	-20%	-7%
SMILES	TDP1 cell noCPT	IL-1B inflam inh	TDP1 cell CPT	ELG1 DNA repair	HT1080 IDH1KD tx	HT1080NT lethal
CCOC1=C2[C@H](c3ccccc3)N(S(=O)(=O)c3ccc(C)cc3)[C@H](C(C)C)[C@H]2n2c(=O)n(-c3ccccc3)c(=O)n2C1	-11%	5	-11%	·	7%	7%
Cc1nn(Cc2ccc(Cl)cc2Cl)c(Cl)c1/C=C/C(=O)OCC(=O)NCC(F)(F)F	21µM*	0	-29%	-20%	-21%	-5%
Cc1ccc(NC(=O)c2ccc3c(=O)n4c(nc3c2)CCCCC4)nc1	-28%	-3	-10%	0%	-5%	-5%
C=CCOC(=O)C1=C[C@@H](c2csc3ccccc23)C[C@@H](OCCCCO)O1	-16%	10	-25%	·	7%	7%
Cc1ccccc1CN1CCc2c(OCC(=O)N3CCCc4ccccc43)cccc2C1=O	18µM*	?	18µM*	?	?	?
C=CCSc1nnc(NC(=O)CCNC(=O)c2ccccc2Cl)s1	-15%	8	-6%	·	-3%	0%
CCOc1ccc(CCNC(=O)c2cc(-c3ccccc3)c(N3CCOCC3)s2)cc1OCC	3.3µM*	13	?	16µM*	0%	0%
O=C(NCc1nnnn1-c1ccc(F)cc1)c1ccc([N+](=O)[O-])o1	?	-97*	?	?	12µM*	?
CN(C[C@H](CC1CCCCC1)N(C[C@H](Cc1ccccc1)N(CCc1ccccc1)N=O)N=O)N=O	16µM*	-8	18µM*	?	-9%	0%
COc1ccc(C2=NOC(C(=O)NCc3cccs3)C2)cc1 (configuration not stated)	2.9µM*	36	5.2µM*	?	5.2µM*	?
CCCOc1cccc(C(=O)NCCNC(=O)c2ccc(C)nc2)c1	-6%	38	4%	0%	-2%	2%
CCCCN(C)CCNC(=O)c1nn(-c2ccc(OC)cc2)c(=O)c2c1c1ccccc1n2C	18µM*	-1	?	1%	-1%	2%
Clc1ccccc1CNc1nc2ccccc2c2nc(-c3ccccc3)nn12	-8%	·	-10%	·	·	·
COc1ccc(NC(=O)Nc2cccc3c2O[C@H](CN(C)C(=O)Nc2ccccc2)[C@@H](C)CN([C@H](C)CO)C3=O)cc1	-11%	-5	-4%	?	3%	1%
N#CCCn1cc(C(N)=O)c(-c2ccc3ccccc3c2)n1	?	-20	?	9%	-1%	3%
